Source: PubChem (National Center for Advancing Translational Sciences (NCATS))
S16 F2sN tox: toxic to S16 Pmp22-F2sN Schwann cells | S16 Pmp22-F2sN Schwann cells viability, CellTiter-Glo, 24 h | Potency, µM (top dose mostly 57.5 µM), without a hit: top-dose activity change, negative = cytotoxicity, usual class: cytotoxic | 43,000 compounds, 0.48% hits | AID 1508642; also: nearly all actives have a fitted effect of over 65% in size
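Rat S16 Schwann reporter line, 24 h treatment with library compounds delivered at 23 nL per well. Cell viability by CellTiter-Glo luminescence.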
mTORC1 inh: reduces mTORC1 signaling in Tsc2 and p53 null MEF cells; Tsc2-/- p53-/- MEF, phospho-rpS6 immunofluorescence/PI, 24 h; Potency, µM (titrated, usually from 38.3 µM), for inactives: at the highest dose activity change, negative = inhibition, actives largely listed as inhibitors; 44,000 compounds, 0.78% hits; AID 493208;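 also: plate controls were DMSO for no effect and rapamycin for full effect; nearly all actives have a fitted effect of over 50% in size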
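Immunofluorescence of rpS6 phosphorylation in Tsc2-/-, p53-/- MEFs after 24 h compound exposure, normalized to propidium iodide signal. Activity is expressed as % positive cells, thresholded with 7.5 nM rapamycin.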
p53null 32C kill: selectivity test: cytotoxicity in p53 null cells, permissive temperature | AID 903 | Potency, µM (doses to about 46.1 µM), inactives show top-dose activity change, negative = cytotoxicity, actives largely listed as cytotoxic | H1299-neo p53 null cells, ATP luminescence, 24 h, 32C | 55,000 compounds, 0.62% hits;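 also: 0% = DMSO only and -100% = full killing by 100 µM tamoxifen; nearly all actives have a fitted effect of over 55% in size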
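H1299-neo (p53-null) cells, 600/well, were pre-incubated overnight at 37C, then exposed to compounds at up to 46 uM for 24 hr at 32C. Viability was measured as ATP content by luminescence, and AC50 values came from Hill fits.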
p53null 39C kill: selectivity test: cytotoxicity in p53 null cells, nonpermissive temperature. 55,000 compounds, 0.97% hits. H1299 p53-null (neo) cells, 39C, ATPlite viability, 24 h. AID 904. Potency, µM (titrated, usually from 46.1 µM), without a hit: at the top dose activity, negative = cell killing, actives largely listed as cytotoxic;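 also: 0% = DMSO only and -100% = full killing by 100 µM tamoxifen; nearly all actives have a fitted effect of over 50% in size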
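ATP-luminescence viability readout (ATPlite, 20 min RT) after 24 hr compound treatment at 39C of H1299-neo or H1299-p53A138V cells; titration up to 46 uM; normalized to DMSO and 100 uM tamoxifen; Hill-fit AC50.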
OvCa metastasis: blocks SKOV3ip1 adhesion and invasion in omental model; SKOV3ip1-GFP adhesion/invasion on 3D omental model, fluorescence; Potency, µM (titrated, usually from 45.8 µM), for the others: at the highest dose activity change, negative = inhibition, most hits filed as inhibitors; 46,000 compounds, 0.1% hits; AID 1963576;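 also: plate controls were DMSO wells for no effect and tomatine positive control wells for full effect; nearly all actives have a fitted effect of over 65% in size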
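A 3D layer of primary human omental fibroblasts, mesothelial cells, fibronectin and collagen I, grown 48 hr, received SKOV3ip1-GFP cells in serum-free medium plus compounds at 0.36-46 umol/L. After 2 hr RT and 16 hr 37 C, fixed adherent GFP cells were counted; normalized to DMSO and tomatine.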
PMP22 txn prim: modulators of PMP22 gene transcription in S16 Schwann cells; S16 Pmp22-F2sN Schwann cells (luciferase reporters placed in the Pmp22 gene), FLuc/NLuc coincidence luminescence, 24 h; Potency, µM (top dose mostly 57.5 µM), inactives show at the highest dose activity change, negative = inhibition, actives largely listed as inhibitors; 43,000 compounds, 2% hits; AID 1508649; active = clear falling dose curves in both reporters; inconclusive = both reporters move, but less clearly or upward; inactive = either reporter flat; the % is the NLuc reporter signal
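Rat S16 Pmp22-F2sN cells, 500-1,000/well in phenol red-free DMEM + 10% FBS, compound-treated 24 h (37C, 5% CO2). Luminescence: FLuc read, Stop&Glo added, NLuc read.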
An asterisk follows results filed as active; i = inactive; u = inconclusive; x = not tested or not shown; [ ] = dose if it differs, or a comment. A selection: hits, their analogues and other compounds. The true share with any hit is near 3.1%. Unless noted, calls follow the shape of the dose curve; as a rule, active = well fitted curve in the direction sought with a large enough effect; inconclusive = small, poorly fitted or top-dose-only effect, or another doubt; inactive = no such curve, though single readings can be large; an effect the other way counts as inactive or inconclusive. Unless noted, % is scaled to controls: 0 for no effect and ±100 for the full control effect; potency is read from the fitted curve at half-maximal effect.

SMILES	S16 F2sN tox	mTORC1 inh	p53null 32C kill	p53null 39C kill	OvCa metastasis	PMP22 txn prim
C/C(=N\Nc1nc2ccccc2[nH]1)c1cc2ccccc2o1	x	x	10µM*	u	x	x
CCCCCOc1ccc(/C=C/C(=O)Nc2sc3c(c2C(=O)OCC)CCC3)cc1OC	5%	4%	-4%	7%	1%	-18%
CC(C)(C)c1cnc(CSc2cnc(NC(=O)C3CCNCC3)s2)o1	x	x	x	x	12%	x
COc1cc(Nc2nc(SCC(=O)c3ccc(Cl)c(Cl)c3)nc3ccccc23)cc(OC)c1	-6%	12µM*	-1%	21%	i	u
CN(C)C1CCN(C(=O)c2ccc(NC(=O)Nc3nc(N4CCOCC4)nc(N4CCOCC4)n3)cc2)CC1	x	x	x	x	22%	x
COc1ccc(NS(=O)(=O)c2ccc(N3CCCCS3(=O)=O)cc2)cc1Cl	u	-10%	4%	6%	11%	7.3µM*
C=CCn1c(C)cc(C(=O)COC(=O)[C@@H](NC(=O)c2ccccc2Cl)C(C)C)c1C	x	x	11µM*	x	x	x
CCC1CN(C(=O)NCc2ccc(F)cc2)c2cc(C)ccc2O1 (configuration not stated)	8%	21µM*	48%	71%	10%	-1%
CCCCC(F)(F)[C@@]1(O)CC[C@H]2[C@H](CC(=O)[C@@H]2CCCCCCC(=O)O)O1	x	x	x	x	10%	x
Oc1ccc([C@@H]2Oc3ccc(O)cc3[C@@H]3CCC[C@@H]32)cc1	x	x	x	x	12%	x
Cc1cccn2c(=O)cc(COc3cccc(NC(=O)c4ccccc4F)c3)nc12	0%	u	-12%	7.9µM*	u	u
O=C(NOCC(O)CO)c1cc(Br)c(F)c(F)c1Nc1ccc(I)cc1F (configuration not stated)	x	x	x	x	6%	x
CC(=O)N1CCCc2cc(S(=O)(=O)N3CCCC(C(=O)N4CCN(c5ccccc5F)CC4)C3)ccc21 (configuration not stated)	10µM*	-15%	-2%	12%	2%	u
Nc1ccc2oc(-c3ccc4nc[nH]c4c3)nc2c1	x	x	7.9µM*	13µM*	x	x
Nc1c(C(=O)Nc2ccc(C(=O)O)cc2)sc2nc3c(cc12)CCCC3	3%	-6%	u	u	8%	11%
CCCN(CCC)CCCNC(=O)c1cc2c(-c3ccc(Cl)cc3)nn(C)c2s1	u	13µM*	3%	16µM*	u	u
COc1ccc(Cn2c(SCC(=O)NCc3ccccc3)nc3ccccc32)cc1	u	7%	20%	34%	-7%	u
CCOC(=O)c1[nH]c2ccccc2c1NC(=O)c1ccccc1OC	u	2%	7%	16µM*	u	u
O=C1CC(c2nc3ccccc3n2CCCCOc2ccccc2)CN1c1ccccc1Cl (configuration not stated)	-24%	-2%	u	13µM*	i	u
Cc1nn(-c2ccccc2Cl)c(Cl)c1/C=N/Nc1cccc(C(=O)O)c1	x	x	10µM*	14µM*	x	x
CO[C@H]1/C=C\O[C@@]2(C)Oc3c(C)c(O)c4c(O)c(c(C=NN5CCN(C6CCCC6)CC5)c(O)c4c3C2=O)NC(=O)C(C)=CC=C[C@H](C)[C@H](O)[C@@H](C)[C@@H](O)[C@@H](C)[C@H](OC(C)=O)[C@H]1C	x	x	x	x	5%	x
CCOC(=O)c1ccc(NC(=O)c2oc3ccc4c(c3c2C)C(=O)CC(C)(CC)O4)cc1 (configuration not stated)	2%	-6%	u	3.2µM*	-4%	u
CCOC(=O)[C@H]1O[C@H]1C(=O)N[C@@H](CC(C)C)C(=O)NCCC(C)C	x	x	x	x	1%	x
CC1CCC(Nc2ncnc3onc(-c4ccc(Cl)cc4)c23)CC1 (configuration not stated)	-1%	-6%	1%	-16%	-3%	-10%
COC(=O)[C@]12CCC(C)(C)C[C@@H]1[C@@H]1C(=O)C=C3[C@@]4(C)C=C(C#N)C(=O)C(C)(C)[C@@H]4CC[C@@]3(C)[C@]1(C)CC2	x	x	x	x	2.3µM*	x
SMILES	S16 F2sN tox	mTORC1 inh	p53null 32C kill	p53null 39C kill	OvCa metastasis	PMP22 txn prim
CCCOCc1cc(CN2CCN(c3cccc(Cl)c3)CC2)c(O)c2ncccc12	u	u	-24%	0.32µM*	u	u
CS(=O)(=O)N1CCc2c(-c3cnc(N)nc3)nc(N3CCOCC3)nc21	x	x	x	x	8%	x
Cc1cnc(CNC(=O)c2c(=O)c3ccc(N4CCCN(C)CC4)nc3n3c2sc2ccccc23)cn1	x	x	x	x	2%[23.2 µM]	x
O=C(Nc1nc2ccccc2n1CCOc1ccccc1Cl)c1ccccc1	8%	-4%	-12%	-19%	-8%	u
Cc1ccc(/C=C/c2nc3ccccc3n2S(=O)(=O)c2cccc(Cl)c2)cc1	u	-5%	3.2µM*	3.2µM*	i	-20%
CC1(C)C(N(O)C(=O)Nc2ccc(Cl)cc2)N(c2ccc(Cl)cc2)C(=O)N1CC(=O)NN=CC=Cc1ccc([N+](=O)[O-])o1 (configuration not stated)	x	x	x	x	-8%	x
O=C(N/N=C/c1cccs1)c1ccc(NC(=O)c2ccccc2Cl)cc1	x	x	x	36%	x	x
CC(C(=O)O)c1ccc2c(c1)CC(=O)c1ccccc1S2 (configuration not stated)	x	x	x	x	-23%	x
CCN(CC)CCN(C(=O)c1ccco1)c1nc2c(C)c(C)ccc2s1	-12%	-6%	-17%	-12%	-6%	u
Cc1ccc2nc(-c3ccc(NC(=O)c4ccccc4S(C)(=O)=O)cc3)sc2c1	18%	3%	-3%	22%	i	u
Clc1ccc(N2CCN(c3ncnc4c3nc3n4CCCC3)CC2)cc1	u	-6%	2%	-13%	1%	14µM*
Cc1cc(OCCCn2c(CCNC(=O)C3CCCCC3)nc3ccccc32)ccc1Cl	u	1%	u	25µM*	u	u
